Sampled rows, rich in hits. Any-hit rate of the full collection: about 2.4%.
Pol kappa inh-1: qHTS for Inhibitors of Polymerase Kappa; DNA polymerase kappa (Homo sapiens), Q9UBT6; purified Pol kappa, fluorescent DNA synthesis assay, 10 min; Potency, µM (series often up to 107 µM), for inactives: at the highest dose activity, negative = inhibition, most hits filed as inhibitors; hit rate 0.53% among 400,000; also: potency is read from the fitted curve at half-maximal effect; % is scaled to controls: 0 for no effect and ±100 for the full control effect
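Fluorescent qHTS in 1536-well format: enzyme (10 nM) and compound sat 15 min at room temperature before 50 nM substrate (final) was added. Signal taken at 0 and 10 min; no-enzyme buffer wells were negative controls.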
WRN inhibitor: qHTS for Inhibitors of WRN Helicase. Bifunctional 3'-5' exonuclease/ATP-dependent helicase WRN (Homo sapiens), Q14191. WRN helicase unwinding, fluorescent forked duplex, kinetic. Potency, µM (top dose mostly 114 µM), for the others: at the top dose activity change, negative = inhibition, usual class: inhibitors. hit rate 0.46% among 360,000; also: potency is read from the fitted curve at half-maximal effect; % is scaled to controls: 0 for no effect and ±100 for the full control effect; nearly all actives have a fitted effect of over 55% in size
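Kinetic fluorescence helicase assay: unwinding of a quenched forked DNA duplex (100 nM final) with 2 mM ATP final raises red fluorescence (525/598 nm). Compounds sat 15 min at room temperature with 20 nM WRN beforehand.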
POLI inh: qHTS for Inhibitors of Polymerase Iota. hit rate 1% among 390,000. DNA polymerase iota (Homo sapiens), Q9UNA4. Potency, µM (top dose mostly 115 µM), inactives show at the top dose activity, negative = inhibition, usual class: inhibitors. Pol iota fluorescent replication assay, 10 min; also: potency is read from the fitted curve at half-maximal effect
Target sequence (Q9UNA4 whole entry, looked up): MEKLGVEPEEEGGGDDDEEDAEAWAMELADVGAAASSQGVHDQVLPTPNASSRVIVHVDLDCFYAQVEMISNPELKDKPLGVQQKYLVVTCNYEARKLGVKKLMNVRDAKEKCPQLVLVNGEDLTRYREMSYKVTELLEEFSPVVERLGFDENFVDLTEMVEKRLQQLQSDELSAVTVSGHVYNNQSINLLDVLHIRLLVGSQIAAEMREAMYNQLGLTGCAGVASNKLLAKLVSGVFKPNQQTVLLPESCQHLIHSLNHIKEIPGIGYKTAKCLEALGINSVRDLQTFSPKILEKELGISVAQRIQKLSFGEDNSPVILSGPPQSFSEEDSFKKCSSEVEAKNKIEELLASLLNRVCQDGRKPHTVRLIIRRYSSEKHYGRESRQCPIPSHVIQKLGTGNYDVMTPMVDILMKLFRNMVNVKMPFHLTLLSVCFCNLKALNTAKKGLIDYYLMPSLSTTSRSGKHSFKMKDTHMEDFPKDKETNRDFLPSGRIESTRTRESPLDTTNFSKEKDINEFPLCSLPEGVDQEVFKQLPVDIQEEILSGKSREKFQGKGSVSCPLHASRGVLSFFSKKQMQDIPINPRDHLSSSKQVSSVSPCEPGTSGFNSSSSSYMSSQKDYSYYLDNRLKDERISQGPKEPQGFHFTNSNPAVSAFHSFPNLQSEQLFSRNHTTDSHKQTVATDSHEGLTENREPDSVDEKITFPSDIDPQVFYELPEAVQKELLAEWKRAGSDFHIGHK
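Fluorescent replication assay read twice, at 0 min and 10 min after adding 50 nM (final) substrate. Enzyme (10 nM) and compounds were first incubated 15 min at room temperature; enzyme-free buffer wells were negative controls.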
Pol eta inh-1: qHTS for Inhibitors of Polymerase Eta; recombinant Pol eta, fluorescent DNA replication assay; Potency, µM (titrated, usually from 114 µM), for the others: top-dose activity change, negative = inhibition, usual class: inhibitors; DNA polymerase eta (Homo sapiens), Q9Y253; hit rate 1.2% among 390,000; also: potency is read from the fitted curve at half-maximal effect; % is scaled to controls: 0 for no effect and ±100 for the full control effect
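Pol eta at 10 nM preincubated with compounds 15 min at room temperature; reaction started with fluorescent substrate (50 nM final) and read kinetically at 0 and 10 min.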
POLB inh: qHTS Assay for Inhibitors of DNA Polymerase Beta; Pol beta primer extension/strand displacement, fluorescence kinetic; hit rate 1.3% among 340,000; Potency, µM (doses to about 114 µM), inactives show at the top dose activity change, negative = inhibition, actives largely listed as inhibitors; also: potency is read from the fitted curve at half-maximal effect; % is scaled to controls: 0 for no effect and ±100 for the full control effect
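Preincubation: enzyme (10 nM) with compound, 15 min, RT. Reaction: substrate added to 50 nM final. Reads: 0 and 10 min. Analysis: normalized, Hill fit.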
FEN1 inh-1: qHTS Assay for the Inhibitors of Human Flap endonuclease 1 (FEN1). Recombinant FEN1 flap cleavage, fluorescence, 15 min. Potency, µM (titrated, usually from 114 µM), inactives show at the top dose activity change, negative = inhibition, hits mostly inhibitors. hit rate 0.35% among 390,000; also: potency is read from the fitted curve at half-maximal effect; % is scaled to controls: 0 for no effect and ±100 for the full control effect; nearly all actives have a fitted effect of over 65% in size
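Recombinant FEN1 (10 nM) was preincubated with pin-transferred compounds for 15 min at room temperature, then flap DNA substrate (50 nM final) was added. Plates were read at 0 and 15 min, and normalized concentration–response data were fitted to a four-parameter Hill equation.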
BAZ2B inh: qHTS Assay for Inhibitors of BAZ2B: Hit Validation; shares compounds with Pol kappa inh-1; AlphaScreen BAZ2B / biotin-H3K14Ac peptide displacement; Potency, µM, actives largely listed as inhibitors; hit rate 100% among 25; AID 588809, 2011; calls by dose curve
AlphaScreen ctr: qHTS Assay for Inhibitors of BAZ2B: Hit Validation in AlphaScreen Counterscreen | shares compounds with Pol kappa inh-1 | AlphaScreen biotin-His6 peptide bead counterscreen, signal decrease | Potency, µM (titrated, usually from 57.1 µM), for the others: at the top dose activity change, negative = inhibition, actives largely listed as inhibitors | 25 tested, under 10 active | AID 588859, 2011;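 active = clear concentration-dependent signal drop in the bead assay lacking the target, so a primary-screen artifact; inconclusive = weak, partial or single-dose response; inactive = no response, so a real primary hit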
PGK validate: qHTS for inhibitors of Phosphogylcerate Kinase: Hit Validation Screen. Potency, µM (top dose mostly 57.5 µM), inactives show at the top dose activity change, negative = inhibition, hits mostly inhibitors. shares compounds with Pol kappa inh-1. AID 686980, 2013. TbPGK coupled GAPDH assay, Kinase-Glo luminescence. hit rate 79% among 500; also: potency is read from the fitted curve at half-maximal effect; % is scaled to controls: 0 for no effect and ±100 for the full control effect; nearly all actives have a fitted effect of over 65% in size
Pol iota confirm: qHTS for Inhibitors of Polymerase Iota: Confirmatory Assay for Cherry-picked Compounds; shares compounds with Pol kappa inh-1; Pol iota primer extension, TAMRA/BHQ fluorescence; Potency, µM, most hits filed as inhibitors; hit rate 77% among 1,500; AID 720496, 2013; also: potency is read from the fitted curve at half-maximal effect
GALK confirm: Confirmation Assay for Inhibitors of Human Galactokinase (GALK). shares compounds with Pol eta inh-1. purified GALK, Kinase-Glo ATP depletion luminescence. Potency, µM (highest dose often 115 µM), without a hit: at the highest dose activity, negative = inhibition, hits mostly inhibitors. hit rate 70% among 150. AID 2015, 2009
Redox cycling: Confirmatory Assay for Inhibitors of Human Galactokinase (GALK): Phenol-HRP redox assay counterscreen | AID 2035, 2009 | shares compounds with Pol eta inh-1 | Phenol red-HRP H2O2 redox cycling, absorbance 600 nm | hit rate 40% among 150 | Potency, µM (highest dose often 115 µM), for the others: top-dose activity change, negative = H2O2 signal, usual class: inhibitors
HEK293 viability: Secondary Assay for Inhibitors of Human Galactokinase (GALK): HEK-293 Cell Viability Assay; shares compounds with Pol eta inh-1; HEK-293 viability, ATP luminescence (CellTiter-Glo), 24/48 h; Potency, µM (titrated, usually from 46.1 µM), for inactives: top-dose activity change, negative = cytotoxicity, most hits filed as inhibitors; hit rate 10% among 170; AID 2547, 2010; also: potency is read from the fitted curve at half-maximal effect; % is scaled to controls: 0 for no effect and ±100 for the full control effect
Pol kappa inh-2: qHTS for Inhibitors of Polymerase Kappa: Confirmatory Assay for Cherry-picked Compounds | shares compounds with Pol eta inh-1 | purified Pol-kappa, fluorescent strand-displacement substrate | Potency, µM, actives largely listed as inhibitors | hit rate 76% among 920 | AID 720501, 2013; also: potency is read from the fitted curve at half-maximal effect
Pol eta inh-2: qHTS for Inhibitors of Polymerase Eta: Confirmatory Assay for Cherry-picked Compounds; shares compounds with Pol eta inh-1; Pol eta primer extension, TAMRA/BHQ fluorescence, 10 min; Potency, µM, usual class: inhibitors; hit rate 64% among 2,600; also: potency is read from the fitted curve at half-maximal effect
FEN1 inh-2: qHTS Assay for the Inhibitors of FEN1: Confirmatory Assay for Cherry-picked Compounds | shares compounds with FEN1 inh-1 | FEN1 flap cleavage, TAMRA/BHQ2 fluorogenic DNA substrate | Potency, µM, hits mostly inhibitors | hit rate 79% among 880; also: potency is read from the fitted curve at half-maximal effect; nearly all actives have a fitted effect of over 60% in size
* hit, by the source's call; u = inconclusive; x = no result shown; [ ] = dose if it differs, or a comment. Unless noted, calls follow the shape of the dose curve; as a rule, active = well fitted curve in the direction sought with a large enough effect; inconclusive = small, poorly fitted or top-dose-only effect, or another doubt; inactive = no such curve, though single readings can be large; an effect the other way counts as inactive or inconclusive.

SMILES	Pol kappa inh-1	WRN inhibitor	POLI inh	Pol eta inh-1	POLB inh	FEN1 inh-1	Pol iota confirm	Pol eta inh-2	others
COc1ccc(N2C(=O)NC(=O)/C(=C/c3ccc(N4CCOCC4)cc3)C2=O)cc1	x	x	x	x	-2%	x	x	x
Cc1cc(/C=C2\C(=O)NC(=O)N(Cc3ccco3)C2=O)c(C)n1-c1ccc(C(=O)O)cc1	u	u	18µM*	18µM*	u	-22%	19*	27*
ClCCN(CCCl)/C(=C\c1ccccc1)c1ccnc2ccccc12	5%	x	17%	x	x	-24%	x	x
Cc1ccc(N2C(=O)NC(=O)/C(=C\c3cc(C)n(-c4sc5c(c4C#N)CCCC5)c3C)C2=O)cc1	-37%	50µM*	u	20µM*	u	u	67*	19*	FEN1 inh-2=76*
CC1CC[C@@]2(NC1)OC1CC3C4CC[C@@H]5CC(O)CC[C@@]5(C)C4CC[C@]3(C)C1C2C (stereo not given in full)	-7%[60.1 µM]	x	x	x	x	x	x	x
CCOc1cccc(N2C(=O)/C(=C/c3ccco3)C(=O)NC2=S)c1	22µM*	35µM*	u	3.2µM*	7.9µM*	22µM*	9.5*	15*	PGK validate=9.2µM*;FEN1 inh-2=43*
COC(=O)c1nc(-c2ccc3c(n2)C(=O)C(N)=C(OC)C3=O)c(N)c(-c2ccc(OC)c(OC)c2O)c1C	u	u	8.9µM*	10µM*	u	16µM*	47*	u	GALK confirm=5.3µM*;Redox cycling=6.7µM*;HEK293 viability=-4%;FEN1 inh-2=38*
Cc1cccc(N2C(=O)/C(=C/c3ccc(CN(CCC#N)S(C)(=O)=O)o3)C(=O)NC2=S)c1	22µM*	28µM*	8.9µM*	6.3µM*	20µM*	u	67*	u	Pol kappa inh-2=11*
COc1cccc(N2C(=O)NC(=O)/C(=C/c3ccc([N+](=O)[O-])s3)C2=O)c1	32µM*	35µM*	u	14µM*	u	40µM*	x	27*	FEN1 inh-2=15*
CN(C)c1ccc(/C=C2\C(=O)NC(=O)N(CCc3ccc(F)cc3)C2=O)cc1	-7%	u	u	-2%	3%	-6%	x	x
CN1C(=O)C(=Cc2ccc(SC3CCCCC3)o2)C(=O)N(C)C1=O	-27%	-32%	u	22µM*	22µM*	-1%	x	x	Pol kappa inh-2=u
Cc1cc(/C=C/c2ccnc3ccccc23)ccc1N(CCCl)CCCl	-14%	x	u	x	x	-33%	x	x
CN(C)c1ccc(C=C2C(=O)NC(=O)NC2=O)cc1	4%	-28%	u	-3%	x	-20%	x	x
CC(C)NC(=O)N1CCC2(CC1)CCN(C(=O)Oc1ccccc1)CC2	-1%[60.1 µM]	x	x	x	x	x	x	x
CCN1C(=O)/C(=C/c2ccc3c(c2)CCN3CCCCl)C(=O)NC1=S	45µM*	-32%[11.6 µM]	14µM*	13µM*	28µM*	u	67*	43*
CCOC(=O)N1CC(C)N(/[N+]([O-])=N/Oc2ccc([N+](=O)[O-])cc2[N+](=O)[O-])CC1C (stereo not given)	-7%	x	u	x	x	2%	x	x
Cc1ccc(N2C(=O)NC(=O)/C(=C\c3cc(C)n(-c4cc(C(=O)O)cc(C(=O)O)c4)c3C)C2=O)cc1	u	u	8.9µM*	7.9µM*	-28%	56µM*	x	38*	PGK validate=u;Pol kappa inh-2=17*

Source: PubChem BioAssay (National Center for Advancing Translational Sciences (NCATS))
